# RORg inh – ROR gamma (mouse) transcription inhibition; P51450; Drosophila S2 Gal4-RORgamma UAS-luciferase reporter, 20 h; Potency, µM (doses to about 53.6 µM), without a hit: top-dose activity change, negative = inhibition, most hits filed as inhibitors; hit rate 5.4% among 310,000; also: nearly all actives have a fitted effect of over 60% in size
#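 Compounds are pin-transferred onto Drosophila Schneider cells expressing a copper-inducible Gal4–ROR gamma transactivation domain fusion. After 1 hr, copper sulfate is added to 700 uM final; luciferase is read 20 hr later.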
# Gal4-VP16 FLuc – counter-screen for ROR gamma inhibitors: Gal4-VP16 reporter | Drosophila S2 Gal4-VP16 UAS-luciferase, luminescence, 20 h | Potency, µM (top dose mostly 53.6 µM), for the others: at the top dose activity, negative = inhibition, most hits filed as inhibitors | hit rate 3.5% among 310,000;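 also: Gal4-VP16 expression switched on by copper sulfate through the metallothionein promoter; nearly all actives have a fitted effect of over 50% in size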
# 12-LOX inh – inhibitors of human 12S-lipoxygenase ALOX12. Potency, µM (titrated, usually from 108 µM), for inactives: top-dose activity change, negative = inhibition, actives largely listed as inhibitors. P18054. purified 12hLO, xylenol orange hydroperoxide absorbance. hit rate 1.1% among 580,000
# Target sequence (P18054 whole entry, looked up): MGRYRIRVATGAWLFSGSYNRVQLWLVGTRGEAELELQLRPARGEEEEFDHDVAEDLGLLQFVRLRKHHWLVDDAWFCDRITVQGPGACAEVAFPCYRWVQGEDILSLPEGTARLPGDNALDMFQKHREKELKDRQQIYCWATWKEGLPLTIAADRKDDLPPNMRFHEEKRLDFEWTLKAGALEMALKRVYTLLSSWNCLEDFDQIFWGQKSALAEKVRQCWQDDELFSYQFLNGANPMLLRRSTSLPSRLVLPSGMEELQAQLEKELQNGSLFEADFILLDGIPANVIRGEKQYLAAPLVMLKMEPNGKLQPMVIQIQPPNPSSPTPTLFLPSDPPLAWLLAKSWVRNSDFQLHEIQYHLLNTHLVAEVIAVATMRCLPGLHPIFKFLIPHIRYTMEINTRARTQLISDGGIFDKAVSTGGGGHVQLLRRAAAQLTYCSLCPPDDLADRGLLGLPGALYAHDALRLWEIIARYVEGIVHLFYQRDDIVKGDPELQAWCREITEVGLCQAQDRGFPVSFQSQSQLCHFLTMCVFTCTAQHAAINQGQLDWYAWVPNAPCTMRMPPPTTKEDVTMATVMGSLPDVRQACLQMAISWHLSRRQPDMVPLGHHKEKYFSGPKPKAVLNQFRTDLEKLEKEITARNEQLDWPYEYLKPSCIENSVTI
#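 Purified human 12hLO (150 nM final) in 25 mM Hepes, 0.01% Triton X-100, pH 7.0 was preincubated 15 min at room temperature with compound. Then 40 uM arachidonic acid was added, 30 min. Hydroperoxide was read by Fe-XO absorbance ratio 573/405 nm.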
# ELG1 DNA repair – ELG1-dependent DNA repair inhibition | HEK293T ELG1-luciferase reporter, luminescence, 16 h; DNA damage induced by 5-fluorouridine | Potency, µM (doses to about 46.1 µM), for the others: at the highest dose activity change, negative = inhibition, actives largely listed as inhibitors | hit rate 2.3% among 330,000 | AID 504467; also: nearly all actives have a fitted effect of over 55% in size
#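 Overnight (16 hr) co-exposure of 2,000 cells/well to 5-fluorouridine and compound at 37 °C preceded detection. Luciferase was quantified via ONE-Glo luminescence; loss of signal denotes inhibition.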
# TDP1 cell noCPT – qHTS for Inhibitors of human tyrosyl-DNA phosphodiesterase 1 (TDP1): qHTS in cells in absence of CPT; DT40 Tdp1-/- hTDP1 cells, no CPT, ATP luminescence, 48 h; Potency, µM (top dose mostly 46.2 µM), without a hit: top-dose activity change, negative = growth inhibition, usual class: inhibitors; hit rate 15% among 420,000; also: nearly all actives have a fitted effect of over 55% in size
#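 Chicken DT40 Tdp1-/- cells stably complemented with human TDP1 were seeded at 400 cells/well with DMSO in place of 20 nM camptothecin. After compound pinning, cells grew at least 48 hr at 37 °C; viability read by CellTiter-Glo luminescence.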
# TDP1 cell CPT – growth inhibition of DT40 Tdp1-/-;hTDP1 cells with camptothecin (screen for TDP1 inhibitors). Potency, µM (highest dose often 46.2 µM), without a hit: at the highest dose activity change, negative = growth inhibition, most hits filed as inhibitors. hit rate 12% among 420,000. AID 686979. chicken DT40 Tdp1-/-;hTDP1 cells + 20 nM CPT, ATP luminescence, 48 h; also: nearly all actives have a fitted effect of over 55% in size
#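 Chicken DT40 Tdp1-/- cells complemented with human TDP1, 400 cells/well, exposed to compounds plus 20 nM camptothecin for at least 48 h at 37 C; viability read as ATP content by CellTiter-Glo luminescence.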
# Active calls of the source: *; ? = inconclusive; nt = no result given; ! = not confirmed by another sample; [ ] = dose if it differs, or a comment. The list is not random: actives were taken first. Their share in the collection is about 15%. Calls follow the shape of the dose curve; as a rule, active = well fitted curve in the direction sought with a large enough effect; inconclusive = small, poorly fitted or top-dose-only effect, or another doubt; inactive = no such curve, though single readings can be large; an effect the other way counts as inactive or inconclusive. % is scaled to controls: 0 for no effect and ±100 for the full control effect; potency is read from the fitted curve at half-maximal effect.
SMILES,RORg inh,Gal4-VP16 FLuc,12-LOX inh,ELG1 DNA repair,TDP1 cell noCPT,TDP1 cell CPT
c1cncc(-c2nc(Oc3cccc4ccccc34)c3ccccc3n2)c1,nt,nt,-11%,nt,nt,nt
COc1ccc(NC(=O)c2ccc(NC(=O)CN3CCN(c4ccccc4OC)CC3)cc2)cc1,nt,nt,-20%,nt,18µM*,?
COc1ccc(CCC(=O)Nc2ccc(OC)c(S(=O)(=O)N3CCCCC3)c2)cc1OC,nt,nt,48%,?,?,21µM*
CNC(=O)CCc1cn(Cc2ccc(C)cc2)c2ccccc12,nt,nt,17%,nt,nt,nt
O=C(C1=C(O)C(=O)N(c2ncccn2)C1c1ccc(Cl)c(Cl)c1)c1ccco1 (centres undefined),5%,-1%,2µM*,-7%,0%,-4%
CC(C)Cc1ccc(C(NC(=O)CC2(C(=O)O)CCCC2)c2cccs2)cc1 (centres undefined),nt,nt,-24%,nt,nt,nt
COc1ccc2oc(=O)c(-c3csc(Nc4ccc(O)cc4)n3)cc2c1,?,?,?,9.2µM*,5.8µM*,3.3µM*
Cn1ncc(N2CCC(CNC(=O)CN3CCOCC3)C2)cc1=O (centres undefined),nt,nt,5%,nt,nt,nt
O=C(Oc1cccc(Br)c1)c1cccc2ccccc12,nt,nt,5%,nt,nt,nt
CC(NC(=O)c1cccc(C(F)(F)F)c1)C1CC2CCC1C2 (centres undefined),nt,nt,36%,nt,nt,nt
CCc1ccccc1NC(=S)N(Cc1cccs1)C1CCCC1,11µM*,15%[10 µM],-7%,-5%,-27%,-19%
CCNC(=S)NN=C1c2ccccc2-c2ccccc21,1.8µM*,3.2µM*,35µM*,?,3.7µM*,3.7µM*
CC(CCCN1CCCC1)Nc1ccnc2cc(Cl)ccc12 (centres undefined),nt,nt,9%,nt,23µM*,?
CCC1CN(C(=O)N2CCC(C(=O)NCCc3cc(OC)ccc3OC)CC2)c2ccccc2O1 (centres undefined),nt,nt,-12%,nt,21µM*,16µM*
O=C(c1cc2ccccc2oc1=O)N(Cc1cccs1)C1CC1,nt,nt,10%,nt,nt,nt
O=C(Cc1ccc(Br)cc1)Nc1nc2c(s1)CCCC2,nt,nt,-25%,nt,nt,nt
CCOC(=O)c1ccc(NS(=O)(=O)c2ccc(-c3cc(C)no3)cc2)cc1,nt,nt,-19%,nt,?,?
COc1ccc(Nc2nc(-c3ccc(F)cc3F)cs2)cc1,nt,nt,16µM*,nt,nt,nt
Cc1ccc(NC(=O)c2cc(S(=O)(=O)NCCC3=CCCCC3)ccc2F)cc1,?,?,-20%,-5%,?,?
Fc1ccc(C2=NN(c3ccccc3)C(c3ccco3)C2)cc1 (centres undefined),38%,?,?,0%,-23%,-7%
COCCc1ccc(OC2(C)CCN(Cc3cccc(OCOC)c3)C2)cc1 (centres undefined),nt,nt,-26%,nt,?,?
CCN1c2cc(C(=O)Nc3cc(C)ccc3OC)ccc2C(=O)N2CCCCCC21 (centres undefined),nt,nt,15%,nt,nt,nt
CCN(c1ccccc1)S(=O)(=O)c1ccc(C(=O)Nc2cccc(C)n2)cc1,nt,nt,-14%,?,12µM*,23µM*
CCOC1=C2[C@@H](CN(S(=O)(=O)c3ccccc3C)[C@H]2c2ccc(Cl)cc2)[C@H]2C(=O)N(C3CCCCC3)C(=O)[C@H]2C1,nt,nt,?,nt,?,21µM*
COc1ccccc1Oc1nc(-c2ccccc2)cc(C)c1S(C)(=O)=O,?,-1%,8%,-22%,18µM*,?
SMILES,RORg inh,Gal4-VP16 FLuc,12-LOX inh,ELG1 DNA repair,TDP1 cell noCPT,TDP1 cell CPT
COc1ccc(CNc2nc(-c3ccoc3)nc3ccccc23)c(OC)c1,38%,-8%,?,nt,?,?
O=C1c2c(nc(COc3cccc(Cl)c3)n2Cc2ccccc2)NCCN1CCOc1ccccc1,nt,nt,-8%,nt,nt,nt
Cc1ccccc1Oc1ccc2c(c1)[C@@H]1C[C@H](N(C)C(=O)c3ccco3)[C@H]([C@H](C)O)C(=O)N1CC2,nt,nt,?,nt,18µM*,?
CNC1=C(Br)C(=O)c2ccncc2C1=O,2.2µM*,5.6µM*,nt,nt,nt,nt
COc1ccccc1NS(=O)(=O)c1ccc2oc(SC(C)C(=O)N3CCNC3=O)nc2c1 (centres undefined),nt,nt,23%,26µM*,?,15µM*
Cc1cccc(-c2nn(-c3ccccc3)cc2CNCCO)c1,nt,nt,nt,nt,13µM*,?
CCN(CC)C(=O)COc1ccc(/C(C)=N/NC(=O)c2ccccc2-n2cccc2)cc1,-15%,4%,335%,2%,?,-15%
Cc1c(CC(=O)NCCc2ccccc2)c(=O)oc2cc(O)c(Cl)cc12,nt,nt,1%,nt,nt,nt
COc1ccc(-c2cc(-c3cccnc3)c3cncn3c2)cc1OC,nt,nt,40%[176 µM],nt,nt,nt
CN(C)S(=O)(=O)N(CC(=O)Nc1ccc(F)c(F)c1)c1ccccc1,19%,8%,-23%,3%,-10%,-17%
Cc1ccc(C2=NNC3(CCOC(C)(C)C3)S2)cc1 (centres undefined),5.6µM*,7.9µM*,?,?,-20%,-18%
CCO[C@H]1OC(C(=O)N2CCOCC2)=C[C@@H](c2ccc(C(F)(F)F)cc2)[C@@H]1CCCO,-3%,-12%,1%,2%,?,0.52µM*
CCOc1ccc(/C=C/C(=O)c2ccccc2)cc1,?,?,6%,?,?,?
CCc1cccc(-n2c(=O)c3cccnc3n2CC(=O)Nc2ccc(OC)c(Cl)c2)c1,nt,nt,-13%,nt,26µM*,21µM*
C[C@@H]1CN([C@H](C)CO)C(=O)CCCn2nncc2CO[C@H]1CN(C)S(=O)(=O)c1ccc(Oc2ccccc2)cc1,nt,nt,0%,nt,?,-20%
Cc1cc(C)c(S(=O)(=O)NCCc2cc3ccc(C)c(C)c3[nH]c2=O)c(C)c1,2%,4%,-5%,-5%,18µM*,?
COc1cccc(NC(=O)[C@@H]2C[C@@H](c3cccc(C(F)(F)F)c3)N(C)C2)c1,nt,nt,0%[176 µM],nt,nt,nt
Cn1nnnc1SCC(=O)N1N=C(c2ccc(Cl)cc2)CC1c1ccco1 (centres undefined),nt,nt,?,?,16µM*,21µM*
Cc1coc2c(C)c3oc(=O)c(CC(=O)NCc4ccccc4)c(C)c3cc12,nt,nt,-17%,nt,4.6µM*,5.8µM*
O=C(CC(F)(F)F)N1CCC(N2C(=O)C3(CCCC3)C2c2ccccc2)CC1 (centres undefined),nt,nt,9%,nt,nt,nt
CCN1CCN(c2nc(NCCO)c3ccccc3n2)CC1,0%,-7%,-9%,-6%,1%,3%
